# Columns and labels:
# Experiment in all cases: DAPPL (digital affinity profiling via proximity ligation, sequencing); 10 mM Tris-HCl pH 7.5, 50 mM NaCl, 1 mM DTT, 4% glycerol, room temperature, 30 min; GST-TFs on glutathione beads, 16-mer random dsDNA library, 0.1% formaldehyde crosslink after washing; high values mean tight binding
# FLI1 = target: T1, FLI1 (Homo sapiens, UniProt Q01543 1-452); conditions: protein: recombinant; tags: N-terminal GST; dsDNA, one strand shown
# T1 sequence: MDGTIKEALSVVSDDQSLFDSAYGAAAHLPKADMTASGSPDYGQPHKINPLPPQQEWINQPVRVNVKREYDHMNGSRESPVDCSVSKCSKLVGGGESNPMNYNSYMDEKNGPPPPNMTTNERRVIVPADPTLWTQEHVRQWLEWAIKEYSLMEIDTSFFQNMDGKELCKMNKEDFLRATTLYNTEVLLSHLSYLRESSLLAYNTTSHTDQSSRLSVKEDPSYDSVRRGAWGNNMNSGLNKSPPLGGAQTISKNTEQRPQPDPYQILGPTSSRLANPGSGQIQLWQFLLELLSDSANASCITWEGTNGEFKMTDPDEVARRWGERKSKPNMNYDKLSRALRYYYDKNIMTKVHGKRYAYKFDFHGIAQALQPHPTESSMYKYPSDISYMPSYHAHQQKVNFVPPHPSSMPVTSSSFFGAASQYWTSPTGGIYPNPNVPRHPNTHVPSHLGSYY
# How it was run: (§1)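 A tag-only sample was pooled with DNA-barcoded human transcription factors that had been expressed in yeast as GST fusions and captured on glutathione beads. The pools were incubated for 30 min at room temperature with 200 nmole of a random double-stranded 16-mer DNA library in Tris/NaCl/DTT/glycerol buffer, then washed, crosslinked with 0.1% formaldehyde, proximity-ligated (BsaI/T4 ligase, 1 h, 37 °C), PCR-amplified and sequenced on an Illumina NextSeq500. Binding signal is each hexamer's read frequency for a factor divided by its frequency for the tag-only sample.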
# ELK1 = target: T2, ELK1 (Homo sapiens, UniProt P19419 1-428); conditions: protein: recombinant; tags: N-terminal GST; dsDNA, one strand shown
# T2 sequence: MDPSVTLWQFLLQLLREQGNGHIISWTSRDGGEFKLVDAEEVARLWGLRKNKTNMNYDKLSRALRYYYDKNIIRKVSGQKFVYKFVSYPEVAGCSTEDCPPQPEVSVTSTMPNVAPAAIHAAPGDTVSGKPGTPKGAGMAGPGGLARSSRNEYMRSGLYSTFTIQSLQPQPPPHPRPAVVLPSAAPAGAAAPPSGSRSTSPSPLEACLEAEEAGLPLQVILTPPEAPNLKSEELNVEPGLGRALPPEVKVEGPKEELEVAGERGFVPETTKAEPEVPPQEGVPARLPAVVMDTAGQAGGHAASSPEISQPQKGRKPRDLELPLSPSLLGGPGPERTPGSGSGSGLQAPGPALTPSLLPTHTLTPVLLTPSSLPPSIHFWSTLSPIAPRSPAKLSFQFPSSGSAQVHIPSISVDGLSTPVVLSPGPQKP
# How it was run: as §1
# ERG = target: T3, ERG (Homo sapiens, UniProt P11308 1-479); conditions: protein: recombinant; tags: N-terminal GST; dsDNA, one strand shown
# T3 sequence: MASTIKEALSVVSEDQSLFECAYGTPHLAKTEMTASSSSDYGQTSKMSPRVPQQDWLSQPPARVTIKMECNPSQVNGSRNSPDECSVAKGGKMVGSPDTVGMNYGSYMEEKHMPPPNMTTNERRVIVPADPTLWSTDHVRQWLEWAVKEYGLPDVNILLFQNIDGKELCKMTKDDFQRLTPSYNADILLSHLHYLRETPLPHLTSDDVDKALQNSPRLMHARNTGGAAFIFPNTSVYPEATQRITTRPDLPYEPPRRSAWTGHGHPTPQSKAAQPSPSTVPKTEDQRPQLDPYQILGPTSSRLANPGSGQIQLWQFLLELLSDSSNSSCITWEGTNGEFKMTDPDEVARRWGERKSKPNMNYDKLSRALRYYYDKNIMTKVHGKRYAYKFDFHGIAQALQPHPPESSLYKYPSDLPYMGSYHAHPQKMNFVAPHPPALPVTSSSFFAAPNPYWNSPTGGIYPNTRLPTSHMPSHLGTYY
# How it was run: as §1
# ELF1 = ELF1 (Homo sapiens, UniProt P32519 1-619); conditions: protein: recombinant; tags: N-terminal GST; dsDNA, one strand shown
# How it was run: as §1
# EHF = target: T4, EHF (Homo sapiens, UniProt Q9NZC4 1-300); conditions: protein: recombinant; tags: N-terminal GST; dsDNA, one strand shown
# T4 sequence: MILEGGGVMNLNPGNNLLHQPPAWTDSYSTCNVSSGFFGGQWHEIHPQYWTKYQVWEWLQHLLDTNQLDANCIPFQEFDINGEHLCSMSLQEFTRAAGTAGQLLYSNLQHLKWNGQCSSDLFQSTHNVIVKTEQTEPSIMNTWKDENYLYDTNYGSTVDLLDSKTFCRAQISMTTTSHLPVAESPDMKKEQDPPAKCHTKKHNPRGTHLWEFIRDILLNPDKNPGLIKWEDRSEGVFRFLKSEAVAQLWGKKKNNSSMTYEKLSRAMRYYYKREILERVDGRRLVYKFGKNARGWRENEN
# How it was run: as §1
# SPI1 = SPI1 (Homo sapiens, UniProt P17947 1-270); conditions: protein: recombinant; tags: N-terminal GST; dsDNA, one strand shown
# How it was run: as §1
# SPIB = SPIB (Homo sapiens, UniProt Q01892 1-262); conditions: protein: recombinant; tags: N-terminal GST; dsDNA, one strand shown
# How it was run: as §1
# ELK3 = target: T5, ELK3 (Homo sapiens, UniProt P41970 1-407); conditions: protein: recombinant; tags: N-terminal GST; dsDNA, one strand shown
# T5 sequence: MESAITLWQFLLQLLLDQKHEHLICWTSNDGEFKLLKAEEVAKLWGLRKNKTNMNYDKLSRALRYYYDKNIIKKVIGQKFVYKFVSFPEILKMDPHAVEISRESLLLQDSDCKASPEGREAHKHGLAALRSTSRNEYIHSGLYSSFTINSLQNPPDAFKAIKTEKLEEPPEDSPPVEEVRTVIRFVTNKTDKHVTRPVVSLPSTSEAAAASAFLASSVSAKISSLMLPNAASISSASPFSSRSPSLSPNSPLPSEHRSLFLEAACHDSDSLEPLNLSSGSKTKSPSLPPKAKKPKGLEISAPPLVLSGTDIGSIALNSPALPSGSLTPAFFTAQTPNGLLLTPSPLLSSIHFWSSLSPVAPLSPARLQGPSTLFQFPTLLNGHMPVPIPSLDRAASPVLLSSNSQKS
# How it was run: as §1
# FEV = target: T6, FEV (Homo sapiens, UniProt Q99581 1-238); conditions: protein: recombinant; tags: N-terminal GST; dsDNA, one strand shown
# T6 sequence: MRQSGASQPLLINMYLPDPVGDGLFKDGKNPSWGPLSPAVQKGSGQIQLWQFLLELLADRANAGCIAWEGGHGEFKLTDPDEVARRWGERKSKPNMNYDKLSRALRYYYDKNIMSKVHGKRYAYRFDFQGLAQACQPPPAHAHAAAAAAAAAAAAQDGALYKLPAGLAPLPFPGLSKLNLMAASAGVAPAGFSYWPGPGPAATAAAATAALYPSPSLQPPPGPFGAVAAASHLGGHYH
# How it was run: as §1
# ETV5 = ETV5 (Homo sapiens, UniProt P41161 1-510); conditions: protein: recombinant; tags: N-terminal GST; dsDNA, one strand shown
# How it was run: as §1
# HSF1 = HSF1 (Homo sapiens, UniProt Q00613 1-529); conditions: protein: recombinant; tags: N-terminal GST; chain copies: 3; dsDNA, one strand shown
# How it was run: as §1
# ELF4 = ELF4 (Homo sapiens, UniProt Q99607 1-663); conditions: protein: recombinant; tags: N-terminal GST; dsDNA, one strand shown
# How it was run: as §1
# ELK4 = target: T7, ELK4 (Homo sapiens, UniProt P28324-2 1-405); conditions: protein: recombinant; tags: N-terminal GST; dsDNA, one strand shown
# T7 sequence: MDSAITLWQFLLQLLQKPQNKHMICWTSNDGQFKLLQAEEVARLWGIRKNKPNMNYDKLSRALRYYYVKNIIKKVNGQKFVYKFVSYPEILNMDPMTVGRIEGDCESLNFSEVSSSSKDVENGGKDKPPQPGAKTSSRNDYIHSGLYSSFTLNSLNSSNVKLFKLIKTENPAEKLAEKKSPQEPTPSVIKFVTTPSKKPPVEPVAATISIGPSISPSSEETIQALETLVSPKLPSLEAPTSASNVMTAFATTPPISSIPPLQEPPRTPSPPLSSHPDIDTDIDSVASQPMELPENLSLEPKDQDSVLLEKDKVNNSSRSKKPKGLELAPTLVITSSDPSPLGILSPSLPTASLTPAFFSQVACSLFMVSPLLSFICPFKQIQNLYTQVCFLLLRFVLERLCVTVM
# How it was run: as §1
# ETV2 = target: T8, ETV2 (Homo sapiens, UniProt O00321 1-342); conditions: protein: recombinant; tags: N-terminal GST; dsDNA, one strand shown
# T8 sequence: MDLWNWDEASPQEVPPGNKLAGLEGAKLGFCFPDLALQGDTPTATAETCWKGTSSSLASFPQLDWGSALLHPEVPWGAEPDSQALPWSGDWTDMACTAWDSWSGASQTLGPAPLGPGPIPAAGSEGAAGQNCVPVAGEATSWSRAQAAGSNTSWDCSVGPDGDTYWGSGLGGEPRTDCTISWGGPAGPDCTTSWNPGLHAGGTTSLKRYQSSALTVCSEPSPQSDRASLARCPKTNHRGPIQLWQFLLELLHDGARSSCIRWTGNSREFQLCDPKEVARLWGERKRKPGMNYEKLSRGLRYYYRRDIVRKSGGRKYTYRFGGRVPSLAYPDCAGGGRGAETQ
# How it was run: as §1
# ELF3 = target: T9, ELF3 (Homo sapiens, UniProt P78545 1-371); conditions: protein: recombinant; tags: N-terminal GST; dsDNA, one strand shown
# T9 sequence: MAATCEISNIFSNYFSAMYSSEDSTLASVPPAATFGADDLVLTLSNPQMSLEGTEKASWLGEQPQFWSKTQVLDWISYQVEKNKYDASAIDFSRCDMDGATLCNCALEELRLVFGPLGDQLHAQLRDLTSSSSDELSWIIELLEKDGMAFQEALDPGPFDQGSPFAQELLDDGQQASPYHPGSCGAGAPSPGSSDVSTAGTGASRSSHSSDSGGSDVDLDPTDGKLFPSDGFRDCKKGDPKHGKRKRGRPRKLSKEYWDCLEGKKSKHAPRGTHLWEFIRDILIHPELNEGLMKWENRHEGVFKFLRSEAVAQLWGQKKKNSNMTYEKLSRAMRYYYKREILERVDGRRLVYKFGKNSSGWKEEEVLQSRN
# How it was run: as §1
# CRX = CRX (Homo sapiens, UniProt O43186 1-299); conditions: protein: recombinant; tags: N-terminal GST; dsDNA, one strand shown
# How it was run: as §1
# ETV1 = ETV1 (Homo sapiens, UniProt P50549 1-477); conditions: protein: recombinant; tags: N-terminal GST; dsDNA, one strand shown
# How it was run: as §1
# Chain of HSF1 (Q00613 whole entry): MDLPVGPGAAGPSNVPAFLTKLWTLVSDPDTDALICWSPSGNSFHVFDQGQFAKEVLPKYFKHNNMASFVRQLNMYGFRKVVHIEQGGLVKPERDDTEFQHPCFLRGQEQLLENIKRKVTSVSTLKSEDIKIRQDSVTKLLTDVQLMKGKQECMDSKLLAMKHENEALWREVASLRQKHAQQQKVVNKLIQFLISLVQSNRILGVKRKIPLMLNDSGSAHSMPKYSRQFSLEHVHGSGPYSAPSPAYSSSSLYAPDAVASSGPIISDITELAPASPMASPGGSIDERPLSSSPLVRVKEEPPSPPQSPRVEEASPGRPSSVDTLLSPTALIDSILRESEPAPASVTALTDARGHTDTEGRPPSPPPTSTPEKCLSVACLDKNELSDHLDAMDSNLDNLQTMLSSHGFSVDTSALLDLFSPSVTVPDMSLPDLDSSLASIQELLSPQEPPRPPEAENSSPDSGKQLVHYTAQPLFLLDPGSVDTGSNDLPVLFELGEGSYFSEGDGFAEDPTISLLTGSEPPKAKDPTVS
# Chain of ELF1 (P32519 whole entry): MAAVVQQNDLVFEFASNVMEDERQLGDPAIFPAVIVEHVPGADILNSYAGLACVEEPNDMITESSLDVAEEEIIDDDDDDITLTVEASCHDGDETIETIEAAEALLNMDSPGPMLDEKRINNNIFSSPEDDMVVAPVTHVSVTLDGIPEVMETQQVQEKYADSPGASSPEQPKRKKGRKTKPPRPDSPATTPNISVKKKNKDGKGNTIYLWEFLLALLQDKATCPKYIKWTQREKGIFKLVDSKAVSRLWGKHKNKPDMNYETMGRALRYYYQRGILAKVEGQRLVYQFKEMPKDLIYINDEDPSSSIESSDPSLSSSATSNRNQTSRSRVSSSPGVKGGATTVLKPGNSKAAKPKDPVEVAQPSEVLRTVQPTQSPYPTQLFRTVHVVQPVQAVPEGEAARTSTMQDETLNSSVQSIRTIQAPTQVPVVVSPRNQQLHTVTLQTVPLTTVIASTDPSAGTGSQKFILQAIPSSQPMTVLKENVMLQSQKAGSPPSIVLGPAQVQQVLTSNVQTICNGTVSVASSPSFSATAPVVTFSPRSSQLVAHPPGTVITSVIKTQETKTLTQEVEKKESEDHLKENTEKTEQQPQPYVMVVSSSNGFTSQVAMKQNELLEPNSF
# Chain of ETV5 (P41161 whole entry): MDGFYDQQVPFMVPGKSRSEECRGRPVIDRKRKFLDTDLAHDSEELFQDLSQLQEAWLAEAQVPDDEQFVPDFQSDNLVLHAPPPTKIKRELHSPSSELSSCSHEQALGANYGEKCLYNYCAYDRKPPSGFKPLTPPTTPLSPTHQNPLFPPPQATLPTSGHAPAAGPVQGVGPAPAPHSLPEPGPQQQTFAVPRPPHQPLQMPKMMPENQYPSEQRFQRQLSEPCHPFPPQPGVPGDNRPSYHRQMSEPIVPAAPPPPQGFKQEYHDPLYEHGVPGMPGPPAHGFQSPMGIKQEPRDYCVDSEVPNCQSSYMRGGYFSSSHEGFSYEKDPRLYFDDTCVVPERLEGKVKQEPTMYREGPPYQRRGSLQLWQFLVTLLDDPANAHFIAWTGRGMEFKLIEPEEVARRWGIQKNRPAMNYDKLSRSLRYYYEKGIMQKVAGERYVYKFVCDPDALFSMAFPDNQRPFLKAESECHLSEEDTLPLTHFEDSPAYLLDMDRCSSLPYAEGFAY
# Chain of ETV1 (P50549 whole entry): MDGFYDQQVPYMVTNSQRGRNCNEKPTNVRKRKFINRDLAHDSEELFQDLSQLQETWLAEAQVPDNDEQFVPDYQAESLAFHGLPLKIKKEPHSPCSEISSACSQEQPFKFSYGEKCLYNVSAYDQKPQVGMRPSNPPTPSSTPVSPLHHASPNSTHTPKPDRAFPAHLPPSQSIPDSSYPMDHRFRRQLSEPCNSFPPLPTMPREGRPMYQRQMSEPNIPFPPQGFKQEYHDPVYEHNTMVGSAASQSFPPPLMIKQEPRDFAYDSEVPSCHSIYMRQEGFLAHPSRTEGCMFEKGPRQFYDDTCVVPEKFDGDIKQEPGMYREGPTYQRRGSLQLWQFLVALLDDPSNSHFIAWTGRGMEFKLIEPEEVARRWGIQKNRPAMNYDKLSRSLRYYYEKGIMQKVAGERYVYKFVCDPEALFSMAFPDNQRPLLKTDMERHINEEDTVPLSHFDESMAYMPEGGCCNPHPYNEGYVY
# Chain of ELF4 (Q99607 whole entry): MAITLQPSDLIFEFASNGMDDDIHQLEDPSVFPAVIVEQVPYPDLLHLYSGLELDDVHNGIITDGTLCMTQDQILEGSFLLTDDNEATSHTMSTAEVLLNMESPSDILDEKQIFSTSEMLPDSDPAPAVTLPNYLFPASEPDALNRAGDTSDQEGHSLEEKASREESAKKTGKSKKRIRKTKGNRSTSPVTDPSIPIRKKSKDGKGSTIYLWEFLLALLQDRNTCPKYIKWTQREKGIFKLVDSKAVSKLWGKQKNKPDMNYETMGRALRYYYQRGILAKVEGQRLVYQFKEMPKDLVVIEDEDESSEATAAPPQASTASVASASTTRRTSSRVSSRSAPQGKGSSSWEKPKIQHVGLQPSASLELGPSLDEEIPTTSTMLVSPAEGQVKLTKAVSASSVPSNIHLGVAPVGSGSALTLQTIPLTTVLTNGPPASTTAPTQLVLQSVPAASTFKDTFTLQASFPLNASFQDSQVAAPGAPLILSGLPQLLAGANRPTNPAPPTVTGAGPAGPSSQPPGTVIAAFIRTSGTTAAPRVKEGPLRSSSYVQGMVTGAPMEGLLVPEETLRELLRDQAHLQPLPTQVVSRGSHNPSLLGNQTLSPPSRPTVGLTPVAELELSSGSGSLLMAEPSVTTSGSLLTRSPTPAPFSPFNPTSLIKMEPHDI
# Chain of CRX (O43186 whole entry): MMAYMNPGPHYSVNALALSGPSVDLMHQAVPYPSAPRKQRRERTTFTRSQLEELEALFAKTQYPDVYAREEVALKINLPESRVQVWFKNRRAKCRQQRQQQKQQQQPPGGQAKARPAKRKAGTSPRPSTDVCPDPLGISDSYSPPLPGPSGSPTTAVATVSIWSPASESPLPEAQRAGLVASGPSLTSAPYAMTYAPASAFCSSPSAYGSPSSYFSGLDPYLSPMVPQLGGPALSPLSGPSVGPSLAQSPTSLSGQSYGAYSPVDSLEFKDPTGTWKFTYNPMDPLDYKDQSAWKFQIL
# Chain of SPIB (Q01892 whole entry): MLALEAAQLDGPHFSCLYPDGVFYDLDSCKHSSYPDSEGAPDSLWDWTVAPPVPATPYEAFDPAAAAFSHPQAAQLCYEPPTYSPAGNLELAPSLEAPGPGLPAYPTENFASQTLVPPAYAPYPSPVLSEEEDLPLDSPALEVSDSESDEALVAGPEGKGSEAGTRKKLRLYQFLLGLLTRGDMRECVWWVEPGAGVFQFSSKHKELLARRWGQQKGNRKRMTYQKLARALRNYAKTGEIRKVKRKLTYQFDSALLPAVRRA
sequence,measurement,setting,value
CAGATT,binding signal,FLI1,"1.07 fold enrichment (6-mer frequency, TF over GST control)"
same,binding signal,ELK1,"1.05 fold enrichment (6-mer frequency, TF over GST control)"
same,binding signal,ERG,"1.06 fold enrichment (6-mer frequency, TF over GST control)"
same,binding signal,ELF1,"1 fold enrichment (6-mer frequency, TF over GST control)"
same,binding signal,EHF,"1.01 fold enrichment (6-mer frequency, TF over GST control)"
same,binding signal,SPI1,"1.03 fold enrichment (6-mer frequency, TF over GST control)"
same,binding signal,SPIB,"1.02 fold enrichment (6-mer frequency, TF over GST control)"
same,binding signal,ELK3,"1.12 fold enrichment (6-mer frequency, TF over GST control)"
same,binding signal,FEV,"1 fold enrichment (6-mer frequency, TF over GST control)"
same,binding signal,ETV5,"1 fold enrichment (6-mer frequency, TF over GST control)"
same,binding signal,HSF1,"1.75 fold enrichment (6-mer frequency, TF over GST control)"
same,binding signal,ELF4,"1.06 fold enrichment (6-mer frequency, TF over GST control)"
same,binding signal,ELK4,"1.01 fold enrichment (6-mer frequency, TF over GST control)"
same,binding signal,ETV2,"1.02 fold enrichment (6-mer frequency, TF over GST control)"
same,binding signal,ELF3,"1.06 fold enrichment (6-mer frequency, TF over GST control)"
same,binding signal,CRX,"2.1 fold enrichment (6-mer frequency, TF over GST control)"
same,binding signal,ETV1,"1.03 fold enrichment (6-mer frequency, TF over GST control)"

# Reference: article PMC7862700, “An all-to-all approach to the identification of sequence-specific readers for epigenetic DNA modifications on cytosine”
